# In the library only some 6.2% were active in any assay of this set; here they are far more common.
# ATXN2 expr inh: reduces ATXN2 reporter expression in HEK-293 cells; HEK-293 ATXN2-luciferase reporter, luminescence, 24 h; Potency, µM (doses to about 57 µM), for inactives: at the top dose activity change, negative = inhibition, most hits filed as inhibitors; 360,000 tested, 0.72% active; AID 1745845; also: % is scaled to controls: 0 for no effect and ±100 for the full control effect; nearly all actives have a fitted effect of over 55% in size
#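 qHTS (up to 57 uM final) was run with 24 h compound exposure of reporter cells at 37 °C. Each well was multiplexed: SteadyGlo luminescence measured ATXN2-luciferase expression after a fluorogenic Gly-Phe-AFC viability readout (25 uM final).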
# ATXN viability: viability counter-screen for ATXN expression inhibitors. S2 cells (HEK-293 line with an ATXN2-luciferase reporter) viability, CellTiter-Fluor protease fluorescence, 24 h. Potency, µM (doses to about 56.7 µM), most hits filed as cytotoxic. 400,000 tested, 0.49% active; also: nearly all actives have a fitted effect of over 40% in size
# KB-3-1 cytotox: kills parental KB-3-1 adenocarcinoma cells | Potency, µM (series often up to 46.1 µM), most hits filed as cytotoxic | KB-3-1 viability, CellTiter-Glo ATP luminescence, 72 h | 400,000 tested, 1.4% active | AID 1347075; also: % is scaled to controls: 0 for no effect and ±100 for the full control effect; nearly all actives have a fitted effect of over 60% in size
#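 Parental KB-3-1 viability, qHTS format: 72 h compound exposure, 37 °C; CellTiter-Glo; media-only wells and DMSO plates as controls; concentration-effect fits on corrected data.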
# HT1080NT lethal: kills 2HG-producing HT-1080-NT fibrosarcoma cells | HT-1080-NT fibrosarcoma viability, CellTiter-Glo ATP luminescence, 48 h | 360,000 tested, 1.6% active | Potency, µM (series often up to 46.1 µM), for inactives: at the highest dose activity, negative = less viability, actives largely listed as cytotoxic;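 also: NT is the 2HG producing partner of a matched IDH1 knockdown line; 0% = DMSO-treated cells and -100% = media-only wells without cells; nearly all actives have a fitted effect of over 55% in size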
#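 Fibrosarcoma NT cells, 750 per well in 5% FBS RPMI, were exposed to compound for 48 hours. Viability: CellTiter-Glo luminescence.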
# KB-V1 cytotox: kills drug-selected multidrug resistant KB-V1 cells | Potency, µM (doses to about 46.1 µM), usual class: cytotoxic | KB-V1 MDR cells viability, CellTiter-Glo, 72 h | AID 1347076 | 400,000 tested, 3.4% active; also: % is scaled to controls: 0 for no effect and ±100 for the full control effect; nearly all actives have a fitted effect of over 60% in size
#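 Potencies derive from concentration-effect curves fitted to normalized luminescence (CellTiter-Glo) of KB-V1 cells treated for 72 h at 37 degrees C in phenol-red-free DMEM containing 10% FBS.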
# HT1080 IDH1KD tx: toxicity to HT-1080 IDH1 knockdown cells (counter line). HT-1080 IDH1 knockdown viability, ATP luminescence, 48 h. Potency, µM (doses to about 46.1 µM), for the others: at the highest dose activity, negative = toxicity, most hits filed as cytotoxic. 360,000 tested, 2% active;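 also: 0% = DMSO wells and -100% = cell-free medium wells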
#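 Knockdown cells (IDH1KD HT-1080) received compounds 2 h after plating at 750 cells/well and were kept 48 h at 37 °C in 5% FBS RPMI. A CellTiter-Glo luminescence read gave % activity for curve fitting.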
# Starred values were filed as active, the others as inactive; i = inactive; ? = inconclusive; . = not tested or not shown. Calls follow the shape of the dose curve; as a rule, active = well fitted curve in the direction sought with a large enough effect; inconclusive = small, poorly fitted or top-dose-only effect, or another doubt; inactive = no such curve, though single readings can be large; an effect the other way counts as inactive or inconclusive. Potency is read from the fitted curve at half-maximal effect.
SMILES,ATXN2 expr inh,ATXN viability,KB-3-1 cytotox,HT1080NT lethal,KB-V1 cytotox,HT1080 IDH1KD tx
CS(=O)(=O)c1ccc2nc(NC(=O)Nc3cccc(Cl)c3)sc2c1,-15.6%,?,i,?,?,11.2µM*
COc1ccc(C(=O)Nc2cccc(-c3nnc(-c4ccco4)o3)c2)cc1,2.8%,?,?,?,13µM*,?
Cc1cccc(N2C(=O)N(CC(=O)C(C)(C)C)c3ccccc3S2(=O)=O)c1C,-2.2%,i,i,.,i,.
Cc1ccc(C)c(N2CCN(C(=O)CC3Sc4ccccc4NC3=O)CC2)c1 (centres undefined),-18.0%,i,?,?,16.4µM*,?
CNC(=O)c1c(-c2ccc(F)cc2)oc2cc(N(CCO)S(C)(=O)=O)c(C3CC3)cc12,-18.5%,.,.,.,.,.
COc1ccc(C2Nc3ccccc3C(=O)N2c2ccc(F)cc2)cc1COc1ccc(NC(C)=O)cc1 (centres undefined),.,.,i,.,i,.
COc1ccc2c(ccc[n+]2CC(=O)c2ccc(C)cc2)c1,-25.0%,i,?,0.5%,i,-25.8%
Cc1ccc(CCNC(=O)c2cc(C)nc3c2c(C)nn3-c2ccc(C)cc2)cc1,12.4%,i,i,.,i,.
CCCCNC(=O)c1c(O)c2cccc3c2n(c1=O)CCC3,-3.2%,i,i,7.8%,i,4.1%
COc1ccc(C(=O)C[n+]2ccccc2Cl)cc1,.,.,i,.,i,.
O=C1N/C(=N/c2ccccn2)SC1Cc1ccccc1 (centres undefined),4.1%,i,i,?,?,10µM*
CCC(=O)N1CCN(c2cc(N3CCCC3)c(F)cc2[N+](=O)[O-])CC1,.,i,i,-2.2%,?,?
NCCc1c(-c2ccccc2)n(-c2ccccc2)c2ccccc12,28.2µM*,?,i,14.6µM*,?,20.6µM*
CCCCC(=O)Nc1cccc(NC(=O)CC)c1,0.9%,i,i,-0.5%,i,-0.2%
Cc1cccc(C)c1OCC(=O)Nc1nnc(C2CCCO2)s1 (centres undefined),0.8%,i,i,-3.1%,18.4µM*,-1.0%
Cc1cnc(SCC2CCCO2)nc1C1CCCN(C(=O)C2=NNC(=O)CC2)C1 (centres undefined),.,i,.,.,.,.
CC(=O)c1ccc(NC(=O)COC(=O)c2c3c(nc4ccccc24)/C(=C\c2cccs2)CCC3)cc1,?,i,i,-21.2%,16.4µM*,?
CCCc1cc(=O)[nH]c(SCC(=O)c2c(N)n(C3CC3)c(=O)[nH]c2=O)n1,-16.0%,i,16.4µM*,?,i,?
Cc1cc(C)c2sc(N(CCCN(C)C)C(=O)c3ccc(Br)s3)nc2c1,8.91µM*,11.2µM*,i,23.1µM*,i,?
CCCCn1nnnc1C(c1ccccc1)N1CCCN(Cc2ccc(F)cc2)CC1 (centres undefined),-14.4%,?,?,?,8.2µM*,-23.4%
CC(C)NC(=O)c1cn([C@H]2CC[C@@H](NC(=O)/C=C/c3cccs3)CC2)nn1,.,i,.,.,.,.
COc1ccccc1CNc1nc2cc(-c3ccc(OC)c(OC)c3)sc2c(=O)n1C,0.0%,i,?,-24.0%,9.2µM*,-11.4%
O=C(CC(=O)c1ccccn1)c1ccccc1,26.9%,i,?,-9.6%,13µM*,?
Fc1ccc(COc2ccc(Br)cc2CNCc2ccncc2)cc1,-28.9%,i,i,-18.7%,2.91µM*,?
CC(Oc1ccc(Cl)cc1Cl)C(=O)NCc1ccncc1 (centres undefined),-9.4%,i,i,0.1%,20.6µM*,-5.6%
SMILES,ATXN2 expr inh,ATXN viability,KB-3-1 cytotox,HT1080NT lethal,KB-V1 cytotox,HT1080 IDH1KD tx
Cc1cc(NC(=O)c2cnn(-c3ccccc3)c2-n2cccc2)ccc1Br,18.6%,i,i,.,?,.
Cc1ccc2oc(-c3ccc(C)c(NC(=O)COc4ccc(Cl)cc4)c3)nc2c1,.,.,i,.,i,.
COc1cccc(C2=CC(c3ccc(N(C)C)cc3)n3nnnc3N2)c1 (centres undefined),-4.1%,i,18.4µM*,-16.1%,13µM*,?
C/C(CC(C)(C)C1CCCCC1)=N\NC(N)=S,31.6µM*,31.6µM*,i,5.01µM*,?,?
Cc1[nH]nc2c1C(c1ccco1)C(C#N)=C(N)O2 (centres undefined),7.6%,i,i,-2.4%,i,-1.2%
CCc1nnc2c(Nc3cccc(F)c3)nc3ccc(C(=O)c4ccccc4)cc3n12,-15.9%,i,?,.,9.2µM*,.
CCN1C(=NCc2cccc(Cl)c2)N[C@@H](c2cccc(C(F)(F)F)c2)C(C(=O)OC)=C1C,.,.,i,.,i,.
COc1ccc(C2NC(=O)NC(C)=C2C(=O)Nc2cc(C)cc(C)c2)c(OC)c1 (centres undefined),4.4%,i,i,.,i,.
Cc1ccc(NC(=O)C(c2ccccc2)N2CCN(CC(=O)NC3CC3)CC2)cc1 (centres undefined),1.5%,i,i,-3.6%,20.6µM*,9.0%
CC(=O)c1c(N2CCN(c3ccc(F)cc3)CC2)nc(=S)n(Cc2ccccc2)c1C,-5.6%,i,23.1µM*,-18.2%,?,-25.4%
COc1cc(C2Nc3ccc4ncccc4c3C3=C2C(=O)CCC3)cc(OC)c1O (centres undefined),-2.7%,?,?,16.4µM*,i,8.2µM*
Cc1cccc(N2CCN(C(=O)c3cccn3-c3nnc(N4CCCCC4)s3)CC2)c1C,.,.,i,.,i,.
Cc1ccc(/C=C2\SC(=S)N(CCCC(=O)Nc3ccc(O)cc3)C2=O)cc1,10µM*,i,i,-1.9%,i,-10.5%
COc1ccc(C(=O)Nc2nccs2)cc1,20.4%,i,i,14.7%,i,-1.0%
Cc1noc2ncnc(N3CCN(c4cccc(Cl)c4)CC3)c12,?,i,?,-20.0%,i,-21.5%
O=C1NC(Cc2ccc(O)cc2)c2nc3ccc(F)cc3c(=O)n2-c2cc3ccccc3cc21 (centres undefined),?,14.1µM*,13µM*,11.6µM*,?,16.4µM*
CCNC(=O)COC(=O)c1cc(C)n(-c2ccccc2)c1C,10.6%,i,i,12.8%,i,0.4%
Cc1cccc(-c2c3c(=O)n(C)c(=O)n(C)c3c3c(C)nc4ccccc4n23)c1,-3.0%,i,i,.,i,.
CCCOc1ccc(C(=O)Nc2ccc3nn(-c4ccc(OC)c(Cl)c4)nc3c2)cc1,-5.4%,i,i,.,i,.
